In PubChem BioAssay:
Calls of active or inactive are those of the source.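 The calls were made as follows, unless noted: active = Her2 level under about 52% in both replicate screens, with viability over 70% of control (limit read from the data); inconclusive = Her2 under the limit in one screen only, or viability under 70%; inactive = Her2 level above the set limit.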

Target: Receptor tyrosine-protein kinase erbB-2 (Homo sapiens) (UniProt P04626)
Test: Her2 expression decrease, cell viability multiplex – SKBR3 breast tumor cells, AlphaScreen, ATP viability, primary screen (AID 461);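 also: lower value means less Her2 protein in the cells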
Conditions: 18-24 h, at 10 µM, hits give low values

Receptor tyrosine-protein kinase erbB-2 (Homo sapiens), sequence (P04626 whole entry, looked up): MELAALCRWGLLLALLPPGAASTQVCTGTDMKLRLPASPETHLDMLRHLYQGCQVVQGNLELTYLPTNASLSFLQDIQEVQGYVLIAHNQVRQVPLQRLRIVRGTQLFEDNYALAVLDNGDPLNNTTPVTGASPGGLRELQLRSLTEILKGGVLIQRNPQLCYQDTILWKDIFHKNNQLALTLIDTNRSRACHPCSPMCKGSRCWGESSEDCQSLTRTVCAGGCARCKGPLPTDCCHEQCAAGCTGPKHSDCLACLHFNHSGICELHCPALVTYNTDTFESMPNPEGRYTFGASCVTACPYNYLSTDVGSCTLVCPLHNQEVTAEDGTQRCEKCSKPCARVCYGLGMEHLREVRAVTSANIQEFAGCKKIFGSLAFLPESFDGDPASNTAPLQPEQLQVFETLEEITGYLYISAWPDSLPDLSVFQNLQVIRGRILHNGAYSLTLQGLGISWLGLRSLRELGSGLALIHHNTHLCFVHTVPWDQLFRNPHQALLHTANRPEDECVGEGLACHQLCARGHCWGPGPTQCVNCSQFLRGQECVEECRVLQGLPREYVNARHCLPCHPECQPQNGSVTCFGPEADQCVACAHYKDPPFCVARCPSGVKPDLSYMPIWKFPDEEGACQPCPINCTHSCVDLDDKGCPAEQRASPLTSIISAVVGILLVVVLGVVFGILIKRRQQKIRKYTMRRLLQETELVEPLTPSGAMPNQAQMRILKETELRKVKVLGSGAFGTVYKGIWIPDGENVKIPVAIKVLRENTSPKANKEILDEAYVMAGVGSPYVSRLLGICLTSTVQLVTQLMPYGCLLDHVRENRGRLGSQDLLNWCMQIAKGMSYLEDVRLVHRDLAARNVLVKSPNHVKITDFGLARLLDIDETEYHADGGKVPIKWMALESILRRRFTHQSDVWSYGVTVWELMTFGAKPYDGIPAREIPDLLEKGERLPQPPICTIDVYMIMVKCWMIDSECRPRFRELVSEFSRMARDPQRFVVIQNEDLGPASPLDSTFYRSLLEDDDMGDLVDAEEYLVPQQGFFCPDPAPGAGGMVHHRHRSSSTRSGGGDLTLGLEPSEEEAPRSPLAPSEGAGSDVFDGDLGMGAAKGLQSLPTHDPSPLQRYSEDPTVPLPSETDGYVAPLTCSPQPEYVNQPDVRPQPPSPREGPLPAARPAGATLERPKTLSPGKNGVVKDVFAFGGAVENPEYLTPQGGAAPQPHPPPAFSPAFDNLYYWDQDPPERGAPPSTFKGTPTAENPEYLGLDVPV

| Structure (SMILES) | Her2 level |
| --- | --- |
| CCCNCC(O)COc1ccccc1C(=O)CCc1ccccc1 (centres undefined) | 100% (inactive) |
| CC(C)(S)[C@@H](N)C(=O)O | 93% (inactive) |
| CC(=O)OCC(=O)[C@@]1(O)CC[C@H]2[C@@H]3CCC4=CC(=O)C=C[C@]4(C)[C@@]3(Cl)[C@@H](Cl)C[C@@]21C | 116% (inactive) |
| CCOC(=O)CCC(=O)O[C@H]1[C@H](O[C@@H]2[C@@H](C)[C@H](O[C@H]3C[C@@](C)(OC)[C@@H](O)[C@H](C)O3)[C@@H](C)C(=O)O[C@H](CC)[C@@](C)(O)[C@H](O)[C@@H](C)C(=O)[C@H](C)C[C@@]2(C)O)O[C@H](C)C[C@@H]1N(C)C | 98% (inactive) |
| CC(C)[N+](C)(CCOC(=O)C1c2ccccc2Oc2ccccc21)C(C)C | 93% (inactive) |
| O=c1n(CCCN2CCN(c3cccc(Cl)c3)CC2)nc2ccccn12 | 93% (inactive) |
| CN(C)CCOC(C)(c1ccccc1)c1ccccn1 (centres undefined) | 120% (inactive) |
| Nc1ccc(S(=O)(=O)NC(=O)c2ccccc2)cc1 | 100% (inactive) |
| Nc1ccc2[nH]ncc2c1 | 106% (inactive) |
| CCCCOc1ccc(OCCCN2CCOCC2)cc1 | 108% (inactive) |
| Nc1nc(F)nc2c1ncn2[C@@H]1O[C@H](CO)[C@@H](O)[C@@H]1O | 104% (inactive) |
| CC(C)(C)NC[C@H](O)COc1nsnc1N1CCOCC1 | 110% (inactive) |
| CCCn1c(=O)[nH]c(=O)c2[nH]cnc21 | 92% (inactive) |
| CC(COc1ccccc1)NC(C)C(O)c1ccc(O)cc1 (centres undefined) | 105% (inactive) |
| Cc1cc(NC(=O)C2=C(O)c3ccccc3S(=O)(=O)N2C)no1 | 113% (inactive) |
| CCN(CC)CC#CCOC(=O)C(O)(c1ccccc1)C1CCCCC1 (centres undefined) | 99% (inactive) |
| CN1CCN2c3ccccc3Cc3ccccc3C2C1 (centres undefined) | 117% (inactive) |
| O=C(O)Cc1cc(I)c(Oc2ccc(O)c(I)c2)c(I)c1 | 106% (inactive) |
| CC(=O)N[C@@H](CS)C(=O)O | 105% (inactive) |
| CN(CCO)CC(O)Cn1cnc2c1c(=O)n(C)c(=O)n2C (centres undefined) (tested in a mixture with another compound) | 88.5% (inactive) |
| N=c1c[n+](N2CCOCC2)[n-]o1 | 100% (inactive) |
| OCCN(CCO)c1nc(N2CCCCC2)c2nc(N(CCO)CCO)nc(N3CCCCC3)c2n1 | 94.5% (inactive) |
| CC(=O)NS(=O)(=O)c1ccc(N)cc1 | 124% (inactive) |
| C[C@]12CC[C@@H]3c4ccc(OS(=O)(=O)O)cc4CC[C@H]3[C@@H]1CCC2=O | 108% (inactive) |
| CN(C)CCOc1ccccc1Cc1ccccc1 | 95.5% (inactive) |
| CC(=O)OCC(=O)[C@@]1(O)[C@H](C)C[C@H]2[C@@H]3CCC4=CC(=O)C=C[C@]4(C)[C@@]3(F)[C@@H](O)C[C@@]21C | 116% (inactive) |
| c1ccc2[nH]c(-c3cscn3)nc2c1 | 104% (inactive) |

Tested on: not listed separately
Test: reduced viability of SK-BR-3 breast cancer cells – cell-based, 24 h, human, pilot screen (AID 572;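 active = viability at or below 10% of carrier control in both of two separate runs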;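 also: compound exposure lasted between 18 and 24 h rather than exactly 24 h; 100% = carrier-treated control wells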)
Conditions: SK-BR-3 viability, CellTiter-Glo luminescence, at 10 µM, hits give low values

| Structure (SMILES) | viability |
| --- | --- |
| CCCNCC(O)COc1ccccc1C(=O)CCc1ccccc1 (centres undefined) | 97% (inactive) |
| CC(C)(S)[C@@H](N)C(=O)O | 102% (inactive) |
| CC(=O)OCC(=O)[C@@]1(O)CC[C@H]2[C@@H]3CCC4=CC(=O)C=C[C@]4(C)[C@@]3(Cl)[C@@H](Cl)C[C@@]21C | 114% (inactive) |
| CCOC(=O)CCC(=O)O[C@H]1[C@H](O[C@@H]2[C@@H](C)[C@H](O[C@H]3C[C@@](C)(OC)[C@@H](O)[C@H](C)O3)[C@@H](C)C(=O)O[C@H](CC)[C@@](C)(O)[C@H](O)[C@@H](C)C(=O)[C@H](C)C[C@@]2(C)O)O[C@H](C)C[C@@H]1N(C)C | 97% (inactive) |
| CC(C)[N+](C)(CCOC(=O)C1c2ccccc2Oc2ccccc21)C(C)C | 108% (inactive) |
| O=c1n(CCCN2CCN(c3cccc(Cl)c3)CC2)nc2ccccn12 | 81% (inactive) |
| CN(C)CCOC(C)(c1ccccc1)c1ccccn1 (centres undefined) | 79.5% (inactive) |
| Nc1ccc(S(=O)(=O)NC(=O)c2ccccc2)cc1 | 104% (inactive) |
| Nc1ccc2[nH]ncc2c1 | 80.5% (inactive) |
| CCCCOc1ccc(OCCCN2CCOCC2)cc1 | 96.5% (inactive) |
| Nc1nc(F)nc2c1ncn2[C@@H]1O[C@H](CO)[C@@H](O)[C@@H]1O | 97% (inactive) |
| CC(C)(C)NC[C@H](O)COc1nsnc1N1CCOCC1 | 112% (inactive) |
| CCCn1c(=O)[nH]c(=O)c2[nH]cnc21 | 104% (inactive) |
| CC(COc1ccccc1)NC(C)C(O)c1ccc(O)cc1 (centres undefined) | 97% (inactive) |
| Cc1cc(NC(=O)C2=C(O)c3ccccc3S(=O)(=O)N2C)no1 | 96.5% (inactive) |
| CCN(CC)CC#CCOC(=O)C(O)(c1ccccc1)C1CCCCC1 (centres undefined) | 82% (inactive) |
| CN1CCN2c3ccccc3Cc3ccccc3C2C1 (centres undefined) | 82.5% (inactive) |
| O=C(O)Cc1cc(I)c(Oc2ccc(O)c(I)c2)c(I)c1 | 89% (inactive) |
| CC(=O)N[C@@H](CS)C(=O)O | 105% (inactive) |
| CN(CCO)CC(O)Cn1cnc2c1c(=O)n(C)c(=O)n2C (centres undefined) (tested in a mixture with another compound) | 87% (inactive) |
| N=c1c[n+](N2CCOCC2)[n-]o1 | 114% (inactive) |
| OCCN(CCO)c1nc(N2CCCCC2)c2nc(N(CCO)CCO)nc(N3CCCCC3)c2n1 | 117% (inactive) |
| CC(=O)NS(=O)(=O)c1ccc(N)cc1 | 118% (inactive) |
| C[C@]12CC[C@@H]3c4ccc(OS(=O)(=O)O)cc4CC[C@H]3[C@@H]1CCC2=O | 87% (inactive) |
| CN(C)CCOc1ccccc1Cc1ccccc1 | 88.5% (inactive) |
| CC(=O)OCC(=O)[C@@]1(O)[C@H](C)C[C@H]2[C@@H]3CCC4=CC(=O)C=C[C@]4(C)[C@@]3(F)[C@@H](O)C[C@@]21C | 118% (inactive) |
| c1ccc2[nH]c(-c3cscn3)nc2c1 | 106% (inactive) |
